Pf growth 48h = inhibits P. falciparum growth in the first generation, 48 h | P. falciparum luciferase growth in erythrocytes, 48 h | Potency, µM (titrated, usually from 28.7 µM), for the others: top-dose activity change, negative = inhibition, usual class: inhibitors | 5.9% of 310,000 active | AID 504832
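Luminescence readout; reporter = integrated firefly luciferase in P. falciparum. RBC culture at 2% hematocrit, 0.1% parasitemia final, 37 C/5% CO2; decreased signal taken as growth inhibition.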
Vaccinia Venus = inhibitors of vaccinia virus (Venus reporter). Potency, µM (highest dose often 36.5 µM), for the others: at the highest dose activity change, negative = inhibition, actives largely listed as inhibitors. Vaccinia virus Venus reporter expression, fluorescence. 0.46% of 330,000 active; calls by dose curve; tested in A549 cells; further: nearly all actives have a fitted effect of over 30% in size
Pf growth 96h = P. falciparum growth inhibition at 96 hours; Potency, µM (highest dose often 28.7 µM), inactives show at the top dose activity change, negative = inhibition, most hits filed as inhibitors; P. falciparum luciferase reporter growth, 96 h; 6.9% of 320,000 active; AID 504834
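P. falciparum expressing integrated firefly luciferase, in erythrocytes at 2% hematocrit, 0.05% parasitemia, incubated with compounds 96 h at 37 C, 5% CO2. Growth inhibition read as loss of luminescence; two-generation exposure targets delayed-death apicoplast inhibitors.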
VACV mCherry inh = inhibitors of vaccinia virus infection (mCherry reporter signal); 0.63% of 310,000 active; Vaccinia virus mCherry reporter infection, fluorescence; Potency, µM (doses to about 36.5 µM), for the others: at the highest dose activity change, negative = inhibition, most hits filed as inhibitors; calls by dose curve; tested in A549 cells; further: nearly all actives have a fitted effect of over 35% in size
AMA1 RON2 block = inhibitors of Plasmodium falciparum AMA1-RON2 interaction; AlphaScreen AMA1-biotinylated RON2 peptide binding; Potency, µM (highest dose often 58.2 µM), inactives show top-dose activity change, negative = inhibition, most hits filed as inhibitors; 0.2% of 360,000 active;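 further: 0% = vehicle wells and -100% = peptide control; nearly all actives have a fitted effect of over 45% in size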
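AMA1 (3D7) with his tag at 25 nM final met compounds first, then biotinylated RON2 peptide at 25 nM; detection used donor plus acceptor beads, 10 µg/mL apiece, read by AlphaScreen after 30 min at room temperature.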
Numbers without * were called inactive; i = inactive; ? = inconclusive; . = not tested or not shown; [ ] = another dose, or the depositor's remark. This is a sample that favours compounds with a hit; in the whole collection about 8.7% have one here. Unless noted, the call rests on the fitted dose curve; in most records, active means well fitted curve in the direction sought with a large enough effect; inconclusive means small, poorly fitted or top-dose-only effect, or another doubt; inactive means no such curve, though single readings can be large; an effect the other way counts as inactive or inconclusive. Unless noted, on the % scale 0 is the no-effect control and ±100 the full control effect; potency means the concentration at half of the fitted maximal effect.

SMILES | Pf growth 48h | Vaccinia Venus | Pf growth 96h | VACV mCherry inh | AMA1 RON2 block
COc1ccc(OC)c(NC(=O)c2cccc(C)c2[N+](=O)[O-])c1 | 9% | . | 1.7µM* | . | 0%
CCCn1c(N)c(C(=O)CSc2nnc(C3CC3)n2-c2ccccc2)c(=O)[nH]c1=O | ? | . | 10µM* | . | 1%
COC(=O)c1cccc(-c2noc(-c3ccccc3F)n2)c1 | 133% | . | 255% | . | .
CSc1ncccc1C(=O)N1CCCC(C(=O)c2cc(F)ccc2F)C1 (stereo not drawn) | -11% | . | 9.3µM* | . | -1%
CCCCNC(=O)Cn1c(=O)c2c(ncn2CCC(C)C)n(Cc2ccccc2)c1=O | ? | -9% | 2.3µM* | -8% | 7%
O=C(Nc1ccc(F)cc1)c1sc2cc(C(F)(F)F)cnc2c1-c1cccs1 | . | -28% | ? | . | 0%
C=CCn1cc(C(=O)NCCN(CC)CC)c(=O)c2cc(S(=O)(=O)N3CCCCCC3)ccc21 | 10µM* | . | 8.3µM* | . | -1%
CC1=CC(C)(C)N2C(=O)C3(C(C#N)=C(N)OC4=C3C(=O)CCC4)c3c(C)c(C)cc1c32 (stereo not drawn) | -26% | . | 33% | . | 4%
CCc1c(C)nc2cc(-c3cc(OC)cc(OC)c3)nn2c1N1CCCC1 | ? | -21% | . | -14% | -1%
COc1cccc(NC(=O)Cn2c(=O)n(-c3cccc(OC)c3)c(=O)c3c4c(sc32)CCCC4)c1 | . | -6% | . | -17% | .
CC(C)OC(=O)/C(C#N)=C/c1ccc(-c2ccc(Cl)c(Cl)c2)o1 | . | -10% | . | i | .
CCCCn1c(N)c(N(CCOC)C(=O)c2cc(-c3ccc(OC)cc3)nc3ccccc23)c(=O)[nH]c1=O | 9.3µM* | -13% | ? | i | 22%
CCc1cccc2c(C(=O)COC(=O)/C=C/c3ccccc3OC)c[nH]c12 | ? | -23% | 13µM* | i | -11%
COc1ccccc1N1CCN(C(=O)c2cnc(N3CCOCC3)c3ccccc23)CC1 | . | -29% | . | -30% | .
COC(=O)c1c(NC(=O)CN2CCN(c3ccccc3)CC2)c2c(C)cccc2n1C | . | ? | 5.9µM* | . | 27%
COc1ccc(OC)c(CCNC(=O)c2ccc3[nH]c(C)c(C)c3c2)c1 | . | 0% | . | i | .
Cc1ccc(Cn2c(CN3CCC(C(=O)NCc4ccccc4C)CC3)cc3ccccc32)cc1 | . | 1% | . | -10% | .
COc1ccc(-c2cnnn2-c2ccc(NC(=O)c3c(F)cccc3F)cc2)cc1 | . | ? | . | -24% | .
O=C(CSc1nnc(-c2ccc(S(=O)(=O)N3CCCC3)cc2)o1)NCC1CCCO1 (stereo not drawn) | ? | 4.5µM* | -20% | 4µM* | -8%
CC(NC(=O)c1ccco1)c1nnc2n1CCN(Cc1ccc(N(C)C)cc1)CC2 (stereo not drawn) | . | -6% | . | -12% | .
CC1CCC(C(C)C)C(OCC(O)CN2CCN(Cc3ccccc3)CC2)C1 (stereo not drawn) | 12µM* | ? | ? | . | -28%
Cc1ccc(/C=C/C(=O)N2CCN(S(=O)(=O)/C=C/c3ccccc3)CC2)o1 | 3% | . | 5.9µM* | . | -6%
CCOc1cccc(CN2CCC(n3cc(C(=O)N4CCCCC4)nn3)CC2)c1O | . | -8% | . | -17% | .
CCCc1[nH]c(=O)c(C#N)c2c1COC(C)(C)C2 | . | . | 1.7µM* | . | 0%
Cc1ccc(CNC(=O)CCCn2nc(C)n3c(cc4sccc43)c2=O)cc1 | . | -2% | . | -9% | .
SMILES | Pf growth 48h | Vaccinia Venus | Pf growth 96h | VACV mCherry inh | AMA1 RON2 block
COc1ccc(C2(c3ccc(OC)cc3)NC(=O)N(CC(=O)NCC(C)c3ccccc3)C2=O)cc1 (stereo not drawn) | 12µM* | . | 12µM* | . | -7%
Cc1cc(N2CCN(C)CC2)nc2ccc(NC(=S)N3CCN(c4ccc(F)cc4)CC3)cc12 | -17% | -14% | 3.7µM* | -28% | -8%
CCN(CCCNC(=O)Cn1ncc2c3ccccc3n(C)c2c1=O)c1cccc(C)c1 | . | 1% | . | -7% | .
COc1cccc(C(=O)Nc2c(C(=O)NC(C)(C)C)oc3ccccc23)c1 | . | 4% | . | -7% | .
C/C(=N\NC(=S)NC(C)C)c1ccccc1 | ? | -7% | -55% | -7% | 85%
COc1cc(C)c(S(=O)(=O)n2ccc(C)n2)cc1C | . | ? | 15µM* | -12% | -11%
Cc1cccc(NC(=O)CN2C(=O)C3(SCC(=O)N3c3ccccc3)c3ccccc32)c1 (stereo not drawn) | . | -9% | . | -13% | .
Cc1cccc(CCNC(=O)C2CCC(CNc3c(N4CCCC4)c(=O)c3=O)CC2)c1 (stereo not drawn) | . | 0% | 9.3µM* | i | -1%
CCOc1ccc(C2N3CC4(C(C)C)CN2CC(C(C)C)(C3)C4=O)cc1OC (stereo not drawn) | . | -8% | . | -4% | .
Cc1nn(-c2ccc(C(=O)NCC(c3ccco3)N3CCCC3)cc2)c(C)c1Cl (stereo not drawn) | ? | . | 0.83µM* | . | -2%
CCCC(=O)n1nc(-c2ccco2)nc1NCc1ccccc1Cl | . | -2% | . | -12% | .
CCOC(=O)c1c(-c2ccccc2)oc2ccc(O)c(CN3CCOCC3)c12 | ? | ? | . | -22% | -17%
Brc1cccc(-c2cnn3c(-c4ccccc4)cc(-c4ccccc4)nc23)c1 | . | -1% | . | -7% | .
NC1=C(Br)C(=O)c2ncccc2C1=O | . | 2.5µM* | . | ? | 4%
CC(C)C(=O)N1CCN(c2nc(-c3ccccc3)c3c(c2C#N)CCCC3)CC1 | . | . | 8.3µM* | . | 5%
Cc1ccc(C(=O)NCC(c2ccco2)N2CCCCC2)s1 (stereo not drawn) | ? | . | ? | . | 5%
CCOc1ccc(NC(=O)c2cc3cc4ccc(C)cc4nc3o2)cc1 | 5% | 0% | ? | -2% | .
CC(C)NS(=O)(=O)c1cc(C(F)(F)F)ccc1/C=C/C(=O)O | . | -9% | . | -19% | .
CCc1ccc(NC(=O)c2cccc(NC3=NC4CS(=O)(=O)CC4S3)c2)cc1 (stereo not drawn) | -2% | -24% | 8% | -5% | 39%
COc1ccc(Cn2c(=O)[nH]c3cc(C(=O)Nc4ccc(N5CCN(C)CC5)cc4)ccc32)cc1 | -21% | -26% | ? | ? | ?
CC1CCCC(NC(=O)C2N(CCCN3CCCC3)C(=O)C3C(C(=O)Nc4ccc(Cl)cc4)C4C=CC32O4)C1C (stereo not drawn) | ? | -10% | 5.9µM* | -2% | -7%
Cc1cc(C)cc(Oc2cc(NC(=O)c3cn(C)nc3C)cc([N+](=O)[O-])c2)c1 | . | . | 8.3µM* | . | -4%
O=C1/C(=C\c2ccc(Br)o2)SC(=Nc2ccccc2)N1c1ccccc1 | ? | . | 9.3µM* | . | ?
O=S(=O)(c1ccccc1)N1CCN=C1SCc1cccc(Cl)c1 | ? | -7% | 12µM* | -10% | 20%
COc1cc(/C=C/CN2CCC(CO)(CC3CCCCO3)CC2)ccc1O (stereo not drawn) | -5% | -3% | 0% | -24% | -8%
COc1ccc(OC)c(S(=O)(=O)N2CCN(c3ccccc3)CC2)c1 | -8% | . | 0% | . | -2%

Source: PubChem BioAssay (National Center for Advancing Translational Sciences (NCATS))
